Hits are enriched below; roughly 7.9% of the tested compounds scored in any of these assays.
MCF10A rereplic – induces DNA re-replication in MCF 10a normal breast cells | MCF 10A DNA re-replication, Hoechst nuclear intensity, 48 h | Potency, µM (highest dose often 46.1 µM), most hits filed as activators | 2.9% of 350,000 active; note: nearly all actives have a fitted effect of over 50% in size
SW480 rereplic – inducers of DNA re-replication in SW480 colon cancer cells; SW480 DNA re-replication, Hoechst DNA content imaging, 48 h; Potency, µM (doses to about 46.1 µM), usual class: activators; 1.8% of 340,000 active; AID 624297; note: nearly all actives have a fitted effect of over 55% in size
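Hoechst fluorescence of nuclei (405 nm excitation, 500-530 nm emission) measured by plate-scanning imager after 48 hr compound exposure at 37 C; re-replication scored as increased number of nuclei with elevated intensity.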
KB-3-1 tox – KB-3-1 parental cell cytotoxicity. KB-3-1 viability, CellTiter-Glo ATP luminescence, 72 h. Potency, µM (titrated, usually from 46.1 µM), hits mostly cytotoxic. 1.4% of 400,000 active. AID 1347075; note: nearly all actives have a fitted effect of over 60% in size
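Screening of KB-3-1 cells (DMEM, 10% FBS, phenol-red free) ran from lowest to highest compound concentration; after 72 h at 37 °C viability was read luminescently and curves fitted.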
KB-V1 cytotox – kills drug-selected multidrug resistant KB-V1 cells; Potency, µM (series often up to 46.1 µM), actives largely listed as cytotoxic; 3.4% of 400,000 active; KB-V1 MDR cells viability, CellTiter-Glo, 72 h; note: nearly all actives have a fitted effect of over 60% in size
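Potencies derive from concentration-effect curves fitted to normalized luminescence (CellTiter-Glo) of KB-V1 cells treated for 72 h at 37 degrees C in phenol-red-free DMEM containing 10% FBS.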
HT1080 IDH1KD tx – kills HT-1080 cells with IDH1 knockdown; AID 686971; 2% of 360,000 active; HT-1080 IDH1 knockdown viability, ATP luminescence, 48 h; Potency, µM (doses to about 46.1 µM), usual class: cytotoxic
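Luminescent ATP read-out (CellTiter-Glo, 10 min at room temperature) after 48 h compound exposure at 37 °C gave viability of IDH1-knockdown HT-1080 cells. Activity was normalised to DMSO and cell-free wells, then fitted as concentration-response curves.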
HT1080-NT tox – kills 2HG-producing HT-1080-NT fibrosarcoma cells. HT-1080-NT fibrosarcoma viability, CellTiter-Glo ATP luminescence, 48 h. Potency, µM (series often up to 46.1 µM), most hits filed as cytotoxic. 1.6% of 360,000 active;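 note: NT is the 2HG producing partner of a matched IDH1 knockdown line; nearly all actives have a fitted effect of over 55% in size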
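HT-1080-NT; 750 cells/well; 5% FBS RPMI; 48 h compound, 37 degrees C; CellTiter-Glo luminescence; curve fitting and curve-class assignment.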
Hits are given with their value; – = inactive; ? = inconclusive; · = not tested or not shown; ! = not active in a repeat; [ ] = remark or other dose. Calls come from the whole dose curve; as a rule, active = well fitted curve in the direction sought with a large enough effect; inconclusive = small, poorly fitted or top-dose-only effect, or another doubt; inactive = no such curve, though single readings can be large; an effect the other way counts as inactive or inconclusive.

SMILES | MCF10A rereplic | SW480 rereplic | KB-3-1 tox | KB-V1 cytotox | HT1080 IDH1KD tx | HT1080-NT tox
Cc1ccc2c(c1)C1CN(C)CCC1N2C(=O)Nc1ccc(Cl)cc1 (stereo unspecified) | – | – | – | ? | ? | ?
O=[N+]([O-])OC1CO[C@H]2C(O[N+](=O)[O-])COC12 (stereo partly specified) | – | – | · | · | · | ·
Cc1ccc(C(C)C)c(OCCn2c(=O)oc3ccccc32)c1 | ? | ? | – | ? | – | –
Oc1ccccc1/C=N/[n+]1ccccc1 | – | – | – | – | – | –
O=C(Nc1ccccc1OC(=O)N1CCOCC1)N1CCOCC1 | – | – | – | – | – | –
CCC/C=C/C=C/C(=O)OC1/C(=C/C(=O)OC)CC2CC(C(C)O)OC(=O)CC(O)CC3CC(OC(C)=O)C(C)(C)C(O)(CC4C/C(=C/C(=O)OC)CC(/C=C\C(C)(C)C1(O)O2)O4)O3 (stereo unspecified) | – | ? | · | · | · | ·
O=C(NCCCN1CCCC1)c1ccc2c(c1)N(Cc1cccc(Cl)c1)C(=O)c1ccccc1S2=O (stereo unspecified) | – | – | – | – | ? | 16.4µM
Cc1cccc(C)c1-n1nnnc1C(c1ccccc1OC(F)(F)F)N1CCC(n2c(=O)[nH]c3ccccc32)CC1 (stereo unspecified) | · | · | 23.1µM | – | – | –
O=C(c1ccc2c(c1)ncn2-c1ccc(F)cc1F)N1CCC2(CC1)OCCO2 | ? | ? | ? | ? | ? | 15µM
COc1ccc(C(=O)N2Cc3cnnn3-c3ccccc3C2C#N)cc1 (stereo unspecified) | – | ? | – | – | – | –
COc1ccc(C2/C=C\CN(C(=O)Oc3ccc(C(F)(F)F)cc3)CC(=O)N2Cc2ccc(F)cc2)cc1 (stereo unspecified) | ? | – | – | – | – | –
Cc1ccccc1N1CCN(Cc2c[nH]c3ccccc23)CC1 | ? | – | – | – | 1.3µM | ?
O=c1c2ccccc2nc(/C=C/c2ccccc2)n1-c1ccccc1O | ? | ? | – | – | – | –
COc1ccc2c(c1)/C(=C/c1cnc[nH]1)C(=O)N2 | ? | ? | ? | 10µM | 15µM! | ?
COc1ccc(NC(=S)Nc2ncccc2C)c(OC)c1 | – | ? | – | – | 10µM | 7.08µM
C[C@H]1CN(C2CCC(C#N)(c3ccc(F)cc3)CC2)CC[C@@]1(C(=O)O)c1ccccc1 (stereo partly specified) | – | – | · | · | · | ·
O=C(c1ccc2c(c1)N(Cc1ccc(F)cc1)CCS2)N1CCC2(CC1)OCCO2 | ? | – | – | – | – | –
CCCc1c(-c2ccccc2F)ncn1CCc1ccccc1OC | · | · | ? | 16µM | ? | ?
O=C1CC(CSc2ccc(Cl)cc2)=NN1 | ? | – | – | – | – | –
Cc1ccc(NC(=O)CCCn2c(=O)oc3ccccc32)c(O)c1 | – | – | – | – | – | –
COc1ccccc1N1CCN(CCc2c[nH]c3cc4c(cc23)OCO4)CC1 | – | – | – | 18µM | ? | –
NC(=O)c1ccc(NC(=O)c2cccn(Cc3ccccc3)c2=O)cc1 | · | · | – | ? | · | ·
CS(=O)(=O)N(CC(=O)N1CCN(Cc2ccc3c(c2)OCO3)CC1)Cc1ccc(Cl)cc1 | – | – | ? | ? | ? | –
COc1ccc(C(c2nnnn2-c2c(C)cccc2C)N2CCC3(CC2)C(=O)NCN3c2ccccc2)cc1 (stereo unspecified) | · | · | ? | ? | ? | 23µM
Cc1c(C)n(O)c2ccc3nonc3c12 | 21µM | ? | – | – | – | –
SMILES | MCF10A rereplic | SW480 rereplic | KB-3-1 tox | KB-V1 cytotox | HT1080 IDH1KD tx | HT1080-NT tox
CC(C)Sc1nnc([C@@H](N)Cc2c[nH]c3ccccc23)o1 | – | – | – | 18µM | – | –
CCOC(=O)c1ccccc1C(=O)OCC | – | – | – | – | · | ·
CCCCCCCCN1C(=O)[C@H](CC(=O)NCCc2ccccc2OC)C[C@@]2(C(=O)OC)CCCCC=C12 | · | · | – | ? | ? | ?
CCC(=O)[C@@H](C)[C@@H](O)[C@H](C)C[C@@H](C)C1OC(=O)C[C@@]2(O)CC=C(C)C(O2)C(C)=CCCC[C@H](O[C@H]2C[C@@H](OC(N)=O)[C@H](O)[C@@H](C)O2)C=C[C@H](C)C[C@H]1C (stereo partly specified) | · | · | 0.65µM | ? | 21µM | 12µM
COc1ccc(C[C@H]2NC[C@H](O)[C@H]2OC(C)=O)cc1 | ? | –[1.84 µM] | 0.33µM | 0.41µM | 0.16µM | 0.046µM
Oc1cccc[c]1[Hg][Cl] | – | ? | · | · | · | ·
COc1ccc(CCNC2CCCCC2)cc1 | – | – | – | – | – | –
Cc1[nH]c(=O)[nH]c(=O)c1/C=C/C(=O)OCC(C)C | – | ? | – | ? | – | –
N#Cc1cc(NC(=O)c2ccc(Cl)cc2)ccc1Sc1ccccc1 | · | · | ? | – | 21µM | ?
Cc1cc(C)c(OCC(=O)Nc2cccc(NC(=O)c3ccco3)c2)c(Br)c1 | – | – | – | 21µM | ? | ?
CC(C)(C)c1ccc(C(=O)NNC(=O)Cc2cccc3ccccc23)cc1 | ? | – | – | – | ? | –
COC(=O)C1=C(c2ccc(-c3ccccc3)c(F)c2)C[C@@H]2CC[C@H]1N2C(=O)NCCOc1ccccc1Cl | – | ? | ? | 21µM | – | –
CC(=O)OC1CC2(O)C3CCC4CC(O)CCC4(C)C3CCC2(C)C1C1=CC(=O)OC1 (stereo unspecified) | ? | 1.6µM | 0.18µM | ? | 0.52µM | 1.3µM
CCCOc1ccc(C2SCC(=O)Nc3c2c(C)nn3-c2cccc(C)c2)cc1OC (stereo unspecified) | · | · | ? | – | · | ·
COc1cccc(/C=C/c2nc3ccccc3c(=O)n2-c2ccc(Cl)cc2)c1OC | · | · | – | – | · | ·
O=C1Nc2ccccc2/C1=C/c1cnc[nH]1 | ? | ? | – | ? | ? | –
CC1OC(OC2C(O)CC(OC3C(O)CC(OC4CCC5(C)C(CCC6C5CCC5(C)C(C7=CC(=O)OC7)C(O)CC65O)C4)OC3C)OC2C)CC(O)C1O (stereo unspecified) | ? | 1.8µM | 0.18µM | ? | 0.58µM | 1µM
CCN(CC)C(=O)c1ccc(NC(=O)Nc2ccccc2F)cc1 | – | – | ? | ? | 5.2µM | 7.3µM
CCOC(=O)C1=C(C)N=C2c3ccccc3C(=O)C2C1c1ccc(Cl)cc1 (stereo unspecified) | – | – | – | – | ? | ?
CN(C)C(=O)Oc1ccc(OC(=O)N(C)C)cc1 | ? | –[9.22 µM] | – | – | – | –
O=C(Nc1ccccc1)C1=C[C@H](c2ccccc2)C[C@H](OCCCCO)O1 | 18µM | – | ? | ? | – | –
COc1ccc(Nc2nc(N3CCCC3)nc3ccccc23)c(OC)c1 | 18µM | ? | – | ? | 11µM | ?
c1ccc(N2CCN(c3ccccc3)CC2)cc1 | · | · | – | – | · | ·
